Compounds with a hit are over-represented: about 10% of the library has one in this group of screens.
hNpr1 antagonist: human Npr1 receptor antagonism. 1.6% of 76,000 active. AID 1347048. HEK293 hNpr1 GloSensor cGMP, ANP-stimulated luminescence. Potency, µM (doses to about 46.3 µM), actives largely listed as inhibitors. P16066; calls by dose curve; further: nearly all actives have a fitted effect of over 60% in size
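HEK293 cells stably expressing human Npr1 and cGMP GloSensor pGS-40F, loaded 2 h with 2% GloSensor reagent, given compound 30 min at room temperature. Luminescence read before and 20 min after 0.1 nM hNppA.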
FLuc inh: blocks purified firefly luciferase enzyme activity. purified P. pyralis luciferase, luminescence, biochemical. 2.5% of 76,000 active. Potency, µM (titrated, usually from 115 µM), hits mostly inhibitors. P08659. AID 1347043; further: nearly all actives have a fitted effect of over 65% in size
Target sequence (P08659 whole entry, looked up): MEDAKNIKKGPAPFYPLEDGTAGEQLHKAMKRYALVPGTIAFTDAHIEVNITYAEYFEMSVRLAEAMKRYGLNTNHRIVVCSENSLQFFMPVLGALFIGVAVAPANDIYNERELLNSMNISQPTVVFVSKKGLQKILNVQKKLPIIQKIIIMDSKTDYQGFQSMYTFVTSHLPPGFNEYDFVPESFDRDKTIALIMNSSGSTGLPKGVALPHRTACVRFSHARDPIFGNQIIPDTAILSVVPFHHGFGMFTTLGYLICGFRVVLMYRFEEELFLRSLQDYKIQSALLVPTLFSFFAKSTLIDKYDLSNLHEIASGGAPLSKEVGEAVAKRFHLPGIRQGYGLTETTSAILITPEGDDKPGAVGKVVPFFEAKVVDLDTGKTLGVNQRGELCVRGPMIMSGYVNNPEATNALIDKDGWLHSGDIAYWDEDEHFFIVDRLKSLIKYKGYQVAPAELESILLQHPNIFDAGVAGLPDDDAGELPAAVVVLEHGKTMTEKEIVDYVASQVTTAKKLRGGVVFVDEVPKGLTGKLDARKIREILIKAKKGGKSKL
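Luminescence read by CCD imaging after purified firefly luciferase (10nM final) was added to substrate buffer holding 10uM D-luciferin and 10uM ATP, pH 7.5, pre-dosed with compound.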
3T3 cytotox: cytotoxic compounds in NIH 3T3 cells; Potency, µM (series often up to 96.7 µM), hits mostly inhibitors; NIH 3T3 viability, CellTiter-Glo ATP luminescence, 48-72 h; 4.3% of 94,000 active; AID 1345082; further: nearly all actives have a fitted effect of over 55% in size
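Cells were seeded at 400 per well, treated with pin-transferred compound, and kept 48 or 72 hr at 37 °C before CellTiter-Glo addition and luminescence imaging of cellular ATP.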
GPT2 inh: inhibitors of human GPT2 alanine aminotransferase; Q8TD30; Recombinant GPT2, coupled pyruvate oxidase/HRP Amplex Red fluorescence; Potency, µM (highest dose often 57.7 µM), hits mostly inhibitors; 0.25% of 100,000 active; further: nearly all actives have a fitted effect of over 60% in size
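Fluorescence read-out: pyruvate from GPT2 turnover coupled to pyruvate oxidase, HRP and Amplex Red (0.2mM ThPP, 0.2U/mL PO and HRP, 50uM Amplex final). Substrates 250uM a-KG, 2mM L-alanine; enzyme 10ng/uL; 30 min RT.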
HEK293 tox: HEK 293 cell cytotoxicity; HEK 293 viability, ATP luminescence (CellTiter-Glo), 48-72 h; Potency, µM (series often up to 115 µM), actives largely listed as inhibitors; 6.6% of 94,000 active; further: nearly all actives have a fitted effect of over 60% in size
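Cytotoxicity was scored by loss of ATP-coupled luminescence (CellTiter-Glo) in HEK 293 cells. Compound treatment ran 48 or 72 hr at 37 degree Celsius, 5% CO2, 95% humidity.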
A number is an active result; – = inactive; ? = inconclusive; · = not tested or not shown; ! = not confirmed by another sample. Unless noted, the call rests on the fitted dose curve; in most records, active means well fitted curve in the direction sought with a large enough effect; inconclusive means small, poorly fitted or top-dose-only effect, or another doubt; inactive means no such curve, though single readings can be large; an effect the other way counts as inactive or inconclusive.

SMILES | hNpr1 antagonist | FLuc inh | 3T3 cytotox | GPT2 inh | HEK293 tox
Clc1ccc(CN2CCC[C@H]2c2nc(-c3ccc(N4CCOCC4)nc3)no2)cc1 | ? | ? | ? | – | 63µM
Cc1cccc(-c2noc([C@@H]3Cc4nc[nH]c4CN3C(=O)Nc3cccc(F)c3)n2)c1 | ? | 63.1µM | 35.5µM | – | 70.8µM
CC1(C)C(=O)N(Cc2ccccc2)[C@H]2CN(CC3CCOC3)C[C@H]2[S+]1(=O)[O-] (some centres not stated) | – | – | 89µM | – | –
O=C(NC1CCN(c2cc(-c3cccs3)[nH]n2)CC1)c1cccc(Cl)c1 | – | – | ? | – | 45µM
COc1cccc(CCC(=O)NCCC2CCN(C(=O)Nc3ccc(F)cc3)CC2)c1 | · | · | – | – | ?
COc1cccc(NC(=O)Cn2c(=O)c(-c3noc(C)n3)c3n(c2=O)CCCC3)c1 | – | – | – | – | –
COCCCn1c(=O)c(C(=O)NCCc2ccc(F)cc2)nc2cccnc21 | · | · | – | – | –
Cc1cccc(CC(=O)N2CC(C(=O)NC3CCCCC3)C3(CCOCC3)C2)c1 (configuration not stated) | – | – | – | – | –
Cc1nn(-c2ccccc2)c2c1C(C1CC1)N(C1CCN(C(=O)c3cccc(Cl)c3)CC1)C2=O (configuration not stated) | · | · | – | · | ?
Cc1ccc(-c2noc(-c3nc(-c4cccnc4)no3)n2)cc1 | – | – | – | – | –
Cc1cc(C(=O)N2Cc3cnn(C)c3Nc3ccccc32)ccc1CNC(=O)N1CCC[C@H]1C(=S)N1CCCN(C)CC1 | · | · | · | – | ·
FC(F)(F)c1cccc(CN2CCOC[C@H](Oc3ccccc3)C2)c1 | – | – | ? | – | ?
Cc1ccc(S(=O)(=O)N[C@H]2CO[C@H]3[C@@H]2OC[C@@H]3Nc2nccc(C(C)(C)C)n2)cc1 | 3.55µM | ? | ? | – | 25.1µM
CC(C)(C)C(=O)NC1CCN(c2nccc(Nc3ccccc3F)n2)CC1 | · | · | – | – | ?
CCC1=C(C(=O)OC)C(c2cccc(C)c2)N2C(CC(=O)N3CCCCC3C)=CSC2=N1 (configuration not stated) | – | – | – | – | 45µM
CNc1cc(C2CC(NS(=O)(=O)c3cc(C)sc3C)C2)nc(N)n1 (configuration not stated) | – | – | ? | – | ?
CN1CCN(C(=O)c2ccc3nnc(-c4cccc(C(F)(F)F)c4)n3c2)CC1 | · | · | – | – | –
COc1ccc2[nH]c(C[C@@H]3C[C@@H](C(C)C)[C@H](CN(Cc4ccccn4)Cc4ccccn4)C=C3C)nc2n1 | – | – | ? | – | ?
CCC(=O)N1CCc2c(C(=O)Nc3ccc(OC)c(OC)c3)cccc21 | – | – | – | – | –
CC1(CNc2ccccc2)COc2ccc(C(=O)NCCc3ccccn3)cc2N1 (configuration not stated) | – | – | ? | – | 100µM
COc1ccc2[nH]c3c(c2c1)CCNC31CCN(C(=O)c2ccc(C)s2)CC1 | – | – | ? | – | 11µM
CCc1[nH]c2ccc(CNC(=O)C3CC(=O)Nc4ccccc43)cc2c1C (configuration not stated) | – | 18µM | ? | – | ?
O=C(NC1CCN(CCn2nc3n(c2=O)CCCC3)C1)c1ccccn1 (configuration not stated) | · | · | – | · | –
O=C(NCc1ccc(F)c(F)c1)c1ccc2nnc(Cc3ccc(Cl)cc3)n2c1 | · | · | 35.5µM | – | ?
CO[C@@]12[C@H](COC(N)=O)C3=C(C(=O)C(C)=C(N)C3=O)N1C[C@@H]1N[C@@H]12 | · | · | · | 13.7µM! | ·
SMILES | hNpr1 antagonist | FLuc inh | 3T3 cytotox | GPT2 inh | HEK293 tox
COc1ccc(F)cc1-c1cccc(C(=O)NCC(=O)NCc2ccc3c(c2)OCO3)c1 | · | · | ? | · | 50µM
OCCN1CCN(c2ccc(-c3nc(-c4cccc(C(F)(F)F)c4)no3)cn2)CC1 | ? | 28.2µM | 25.1µM | – | ?
Cc1nc(CCC(=O)N2CCn3nc(C(=O)Nc4ccccc4)cc3C2)n[nH]1 | – | 28µM | – | – | –
Cn1ncc2c(C(=O)NCc3ccc(C(F)(F)F)cc3)cc(-c3ccc(C(F)(F)F)cc3)nc21 | · | · | – | · | –
O=C(CN1C(=O)NC(c2ccc(Cl)cc2)C2=C1COC2=O)Nc1cc(F)cc(F)c1 (configuration not stated) | – | – | 25.1µM | – | 25.1µM
CCc1ccccc1NC(=O)Cn1c(N2CCOCC2)nc(COC)cc1=O | – | – | – | – | –
Cc1nn2c(c1-c1ccccc1OCc1ccccc1)N(C(=O)C(C)C)CCC2 | – | – | 89µM | – | 32µM
COc1ccc(-c2cc(N3CCCN(C(=O)Cc4cccc(F)c4)CC3)n[nH]2)cc1 | – | – | ? | ? | 40µM
Cc1cnc(CN(C)c2cc(C3CC(O)C3)nc(N)n2)[nH]1 (configuration not stated) | – | – | – | – | –
CC(C)N1C[C@@H]2C[C@H]1C(=O)N(Cc1cccnc1)c1ccccc1O2 | – | – | ? | – | –
COc1ccc(-c2nnc(C[C@@H]3C[C@@H](C(C)C)[C@H](CNCc4cccnc4)C=C3C)o2)cc1 | – | – | ? | – | ?
CNC(=O)NCCc1ncc(C)n1C1CCCCCC1 | – | – | – | – | –
COc1ccc(-c2cc(N3CCCN(C(=O)c4ccc(C)s4)CC3)n[nH]2)cc1 | – | ? | ? | ? | 40µM
Cc1ccsc1C(=O)N1CCC2(CC1)C(=O)N(c1cccc(F)c1)C2c1ccccc1 (configuration not stated) | · | · | ? | – | 25.1µM
CC(C)c1ccc(C(=O)NCc2ccnc3[nH]ccc23)cc1 | – | 25µM | ? | – | ?
COc1ccc(-c2noc([C@@H]3CCCN3C3CCCCC3)n2)cn1 | – | – | ? | – | ?
Cc1cccc(-c2nc(Cn3c(-c4ccc(F)cc4)nc(C)c(CCO)c3=O)c(C)o2)c1 | – | – | – | – | –
CC(=O)N1CCN(Cc2nc3c(n2Cc2ccccc2)C(=O)N(Cc2cccc(Cl)c2)CCN3)CC1 | – | – | – | – | ?
Cc1ccc(C)c(C(=O)NCCn2ccn3nc(-c4cc(C)ccc4C)cc3c2=O)c1 | – | – | ? | – | 40µM
CCOc1ccccc1C(=O)NC1CCN(c2cc(-c3ccc(F)cc3)[nH]n2)C1 (configuration not stated) | – | – | ? | ? | ?
O=C(NC1CCN(C(=O)c2ccc(-c3cncnc3)cc2)CC1)c1cccc(Cl)c1 | · | · | – | – | –
O=C(NC1CCCN(c2cc(-c3ccc(Cl)cc3)[nH]n2)C1)c1ccccn1 (configuration not stated) | – | 40µM | ? | – | 45µM
CN(C)CCN(C)C(=O)c1ccc2c(c1)NC(C)(CCCCc1ccccc1)CO2 (configuration not stated) | – | – | 31.6µM | – | 100µM

Source: PubChem BioAssay
